CHT allo act – CHT positive allosteric modulators, primary screen, cell-based, membrane potential dye, choline EC20 | High affinity choline transporter 1 (Homo sapiens), Q9GZV3 | 310,000 compounds, 0.49% hits | CHT-expressing cells; stronger effect = higher value; LV-AA mutant CHT in HEK293 cells | B-score at 10 µM;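 active = initial fluorescence not abnormally high and integrated response B-score, plate-corrected, over 3 SD above library mean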
Target sequence (Q9GZV3 whole entry, looked up): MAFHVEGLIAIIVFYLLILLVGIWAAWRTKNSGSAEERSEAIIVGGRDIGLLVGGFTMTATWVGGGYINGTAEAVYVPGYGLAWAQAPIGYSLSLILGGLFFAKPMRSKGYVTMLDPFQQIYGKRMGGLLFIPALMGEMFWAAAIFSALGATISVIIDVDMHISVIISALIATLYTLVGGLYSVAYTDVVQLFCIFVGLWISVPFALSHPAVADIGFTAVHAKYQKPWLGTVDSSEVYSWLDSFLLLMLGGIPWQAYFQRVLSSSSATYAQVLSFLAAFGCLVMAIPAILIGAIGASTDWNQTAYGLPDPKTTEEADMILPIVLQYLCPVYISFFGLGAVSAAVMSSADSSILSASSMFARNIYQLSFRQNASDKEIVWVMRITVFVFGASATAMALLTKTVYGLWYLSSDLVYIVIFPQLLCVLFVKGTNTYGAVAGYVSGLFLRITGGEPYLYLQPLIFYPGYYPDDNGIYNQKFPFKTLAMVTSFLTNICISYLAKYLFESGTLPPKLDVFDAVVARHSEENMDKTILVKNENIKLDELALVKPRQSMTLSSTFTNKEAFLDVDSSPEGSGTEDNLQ
CHT inh – inhibitors of human choline transporter CHT; B-score at 10 µM; AID 488975, 2010; CHT-expressing cells, membrane potential dye, choline response; stronger effect = lower value; 310,000 compounds, 0.86% hits;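 active = B-score over 3 SD under the library average, and starting fluorescence ratio not unusually high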;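 note: choline stimulus applied at its EC90 after an EC20 pre-addition; B-score computed on integrated fluorescence ratio after choline addition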
IDE cell inh – human IDE inhibitors in live cells, primary screen, fluorescence polarization, HEK cells, FAbetaB substrate; inhibition, % at 5.59 µM; 320,000 compounds, 0.41% hits; FAbetaB cleavage;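 active = percent inhibition above the average of all tested compounds plus 3 SD, set per screening campaign, cut at about 16% in these data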;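 note: IDE supplied by intact live HEK cells; FP after avidin binding of uncleaved biotin substrate so inhibition keeps polarization high; 0% = DMSO wells and 100% = 60 µM reference IDE inhibitor Ii1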
ANO1 activ – TMEM16A chloride channel activators or potentiators, primary screen, cell-based, HTS; Anoctamin-1 (Mus musculus), Q8BHY3; HEK293 TMEM16A/YFP-H148Q/I152L, iodide quench fluorescence; stronger effect = lower value; B-score at 10 µM; 340,000 compounds, 0.3% hits; AID 623877, 2012;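 active = fluorescence-ratio B-score plate-corrected deviation score at least 3 library SD below zero, with starting fluorescence score within 5 deviations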;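 note: channel opened by trigger with iodide after compound preincubation; score built on the fluorescence ratio of max minus min over baseline; more negative score means more quench and so TMEM16A activation or potentiation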
IDE act – human IDE activators in live cells, primary screen, fluorescence polarization, HEK cells, FAbeta-B substrate; Insulin-degrading enzyme (Homo sapiens), P14735; FAbeta-B cleavage; 0% vehicle, 100% cell-free pure enzyme wells; activation, % at 5.96 µM; 340,000 compounds, 0.073% hits; AID 493087, 2011;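 active = activation above the mean of all tested compounds plus 3 SD, set per screening campaign, cut at about 17% in these data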
TMEM16A inh – TMEM16A chloride channel inhibitors, primary screen, cell-based, HTS. Anoctamin-1 (Mus musculus), Q8BHY3. HEK293 TMEM16A/YFP iodide influx fluorescence, ionomycin. normalized B-score (activity score, 25-100; higher = stronger inhibition) at 10 µM. 310,000 compounds, 1.2% hits;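 active = ratio plate-corrected score three or more library SD toward inhibition, starting fluorescence score within five deviations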;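 note: score derived from kinetic fluorescence span divided by baseline fluorescence per well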
IDE cell inh cf – human IDE inhibitors in live cells, confirmation, fluorescence polarization, HEK cells, FAbetaB substrate. shares compounds with IDE cell inh. FAbetaB cleavage. inhibition, % at 5.59 µM. 1,200 compounds, 51% hits. AID 435028, 2010;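 active = mean inhibition across triplicate wells above the cutoff set by the earlier primary insulin-degrading enzyme screen, cut at about 16% in these data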;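 note: 0% = DMSO wells and 100% = 60 µM reference IDE inhibitor Ii1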
HEK293 tox – cytotoxicity in HEK cells, cytotoxicity control for IDE inhibitor project, cell-based, luminescence; shares compounds with IDE cell inh; HEK293 cytotoxicity, ATP luminescence; inhibition, % at 5.59 µM; 1,200 compounds, 28% hits; AID 449730, 2010; in the data active = inhibition above about 22%;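 note: 0% = vehicle wells and 100% = reference cytotoxic drug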
Numbers without * were called inactive; i = inactive; nt = not tested or not shown. Rows were chosen to be rich in hits. Some 2.7% of all compounds tested hit in one or more screens of this group.

SMILES	CHT allo act	CHT inh	IDE cell inh	ANO1 activ	IDE act	TMEM16A inh	IDE cell inh cf	HEK293 tox
C=CCn1c(COc2cccc(C)c2C)nnc1SCC(=O)N1CCN(c2ccccc2)CC1	i	i	27*	i	-17	i	-1	38*
O=C(CSCCc1ccccn1)Nc1ccccn1	i	i	7	i	1	i	nt	nt
O=C(CNC(=O)c1ccc(Oc2ccccc2)cc1)OCc1ccc(Br)cc1	i	i	28*	i	-21	i	6	4
C=CCn1c(SCC(=O)N(CC)C2CCS(=O)(=O)C2)nc2scc(-c3ccccc3)c2c1=O (configuration not stated)	nt	nt	nt	i	3	nt	nt	nt
COc1cc(C(=O)N2CCN(C(=O)C3COc4ccccc4O3)CC2)cc(OC)c1OC (configuration not stated)	i	i	23*	i	-15	i	16	9
Cc1ccc2[nH]c3c(NCCCN4CCCC4=O)ncnc3c2c1	i	i	18*	i	-8	i	6	7
COc1cc(/C=C/C(=O)CC(=O)/C=C/c2ccc(O)c(OC)c2)ccc1O	i	i	31*	i	-63	i	81*	9
CCN(C1CCCCC1)S(=O)(=O)c1cc(C)ccc1OC	i	i	-2	i	4	i	nt	nt
O=C(c1cccc(S(=O)(=O)N2CCCC2)c1)N1CCN(S(=O)(=O)c2cccc(Cl)c2)CC1	nt	nt	nt	i	-4	nt	nt	nt
CC1=C(C(=O)NC(C)c2ccccc2)C2(CCC(C)CC2)OC1=O (configuration not stated)	i	i	9	i	-8	i	nt	nt
N#CC1=C(N)Oc2cc(O)ccc2C1c1cccnc1 (configuration not stated)	i	i	82*	i	-35	i	14	7
COc1ccc(C2CC(c3cccs3)=NN2C(=O)CSc2nc(=O)n3ccccc3n2)cc1 (configuration not stated)	i	i	17*	i	-4	i	-1	17
COc1ccc(Cl)cc1NC(=O)CN(C)C(=O)Cc1ccc2c(c1)CCC2	i	i	18*	i	-8	i	19*	13
NC(=O)C1CCN(S(=O)(=O)c2cc3c4c(c2)CCN4C(=O)CC3)CC1	i	i	-3	i	2	i	nt	nt
CC(=O)Nc1ccc(N=c2cc([N+](=O)[O-])cc(Cl)n2O)cc1	i	i	-2	i	4	i	nt	nt
Oc1ccc(Br)cc1C=Nc1ccc2c3c(cccc13)CC2	i	i	22*	i	-3	i	1	10
O=C(N/N=C/c1c(O)ccc2ccccc12)c1ccc(Br)o1	i	i	99*	i	-91	i	142*	102*
S=c1[nH]nc(Nc2cccc(Cl)c2)s1	i	i	17*	i	-1	i	6	6
CCOC(=O)C1C(=O)C=C(c2ccc(C)cc2)CC1c1ccccc1 (configuration not stated)	i	i	1	i	0	i	nt	nt
C[C@H](NS(=O)(=O)c1ccc2c(c1)OCCCO2)C(=O)N1CCN(c2ccc(F)cc2)CC1	nt	nt	-2	i	4	nt	nt	nt
CCOC(=O)c1c(C)n(-c2ccc(C)cc2)c2ccc(OCC(O)CNCCCO)cc12 (configuration not stated)	i	i	17*	i	-15	i	10	16
Cc1ccc(C(=O)/C=C/c2cc(Br)cc(Br)c2O)o1	i	i	16*	i	-13	i	26*	21
CCOc1ccc(N2C(=O)C3ON(C)C(c4ccc([N+](=O)[O-])cc4)C3C2=O)cc1 (configuration not stated)	i	i	-1	i	-1	i	nt	nt
CCn1c(=N)n(CC(O)COc2cccc(C)c2)c2ccccc21 (configuration not stated)	i	i	0	i	6	i	nt	nt
Cn1c(Cc2ccccc2)nnc1SCC(=O)Nc1cccc(S(=O)(=O)NC2=NCCCCC2)c1	i	i	-2	i	0	i	nt	nt
SMILES	CHT allo act	CHT inh	IDE cell inh	ANO1 activ	IDE act	TMEM16A inh	IDE cell inh cf	HEK293 tox
O=C(CN1CCN(C(=O)C2CCCO2)CC1)Nc1cc(C(F)(F)F)ccc1Cl (configuration not stated)	i	i	-3	i	7	i	nt	nt
Cc1ccc(C(=O)N2CCN(c3ccccn3)CC2)cc1	i	i	7	i	4	i	nt	nt
COc1cc(CC(=O)Nc2ccc(Cl)c(C(F)(F)F)c2)cc(OC)c1OC	i	i	1	i	7	i	nt	nt
CN(CC(=O)Nc1ccc(F)cc1)C(=O)CNC(=O)C1CCCCC1	nt	nt	1	i	2	nt	nt	nt
CC(C)c1ccc(-n2c(-c3ccccc3)c[n+]3c2CCc2ccccc2-3)cc1	nt	nt	nt	i	-4	nt	nt	nt
Cc1noc(NS(=O)(=O)c2ccc(NC(=O)c3ccccc3NS(=O)(=O)c3ccc(F)c(F)c3)cc2)c1C	nt	nt	nt	i	6	nt	nt	nt
O=C(c1cccn2c(=O)c3cc(Cl)ccc3nc12)N1CCN(Cc2ccc3c(c2)OCO3)CC1	i	i	31*	i	-39	i	16	14
CCOCCCNc1ncnc2c1[nH]c1ccccc12	i	i	21*	i	-7	i	8	38*
Cc1cc(CSc2ccccc2)ccc1NC(=O)c1ccc(CN2CCOCC2)cc1	i	i	25*	i	-11	i	9	75*
CCc1ccc(N2CC(C(=O)Nc3ccc(F)cc3)CC2=O)cc1 (configuration not stated)	i	i	1	i	-3	i	nt	nt
Cc1ccc(CC(=O)Nc2ncc([N+](=O)[O-])s2)cc1	i	i	-1	i	7	i	nt	nt
Nc1ccc2nc3c(=O)n(C4CCCCC4)c(=O)[nH]c3nc2c1	i	i	57*	i	-50	i	88*	13
O=C1/C(=C/c2ccc(O)cc2)SC(=S)N1CC1CCCO1 (configuration not stated)	i	i	87*	-5.1*	-119	i	167*	12

High-throughput results deposited in PubChem BioAssay by several laboratories.
